Laboratory results reported in PubChem BioAssay AID1508600 (Functional Genomics Laboratory (NCATS/FGL), 2020).
In all, about 53,000 sequences went through this assay and about 3,700 (7%) were called active. Shown is part of a subset that was picked to be rich in actives. Values without a mark were called inactive.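 The calls were made as follows: active = gene knockdowns whose robust z-score for IL-1 alpha signal is at least 2 or at most -2, so actives lie on both sides; inactive = the rest.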

Test: Components of the Cytosolic LPS Sensing Pathway: Gene Identification via Genome-wide siRNA Screen
Conditions: RAW264.7 macrophages, IL-1a HTRF, actives lie on both sides, screened at 100 nM (by protocol), cells primed 5 h with Pam3CSK4 first
From the text: Non-canonical inflammasome activation by cytosolic LPS is a critical component of the host response to Gram-negative bacterial infection, however we lack a comprehensive understanding of the cellular processes that control this pathway. Here we describe a genome-wide siRNA screen to identify genes regulating the mouse macrophage IL-1 alpha response to cytosolic LPS.
RAW264.7 cells were maintained in complete DMEM media, comprising DMEM with 4.5 g/L glucose, 10% FBS (Gemini Bio-Products, West Sacramento, CA), 2 mM Glutamine (Lonza) and 20 mM HEPES (Lonza), hereafter complete DMEM.
The RNAi screen was conducted in 384-well format using the Ambion Silencer Mouse Genome siRNA Library (#4391425), which consists of three unique, nonoverlapping, nonpooled siRNAs for each of 17,000 gene targets. siRNA reagents ([…]) were stamped into 384-well white flat-bottom microplates (Corning, 3570) using a Velocity11 VPrep liquid handling system (Agilent) integrated into a BioCel robotic platform (Agilent) in columns 1-22, leaving columns 23-24 empty for negative (Ambion, Negative control #1) and positive (mouse Casp4) controls, respectively. The median value of each plate's negative control column was used to normalize sample wells, and the positive control was used to assess transfection efficiency and assay performance.
Lipofectamine RNAiMAX Transfection Reagent ([…]; Invitrogen) was added in […] serum-free, antibiotic-free media to plate wells using a Thermo Scientific Matrix WellMate and Microplate Stacker. Plates were incubated for 45 min at room temperature to allow for the sufficient formation of siRNA-lipid complexes. Cells were seeded at a density of 1x10^4 cells per well in 20 microL media containing 20% (vol/vol) FBS without antibiotics. The final concentration of siRNA in each well was 100 nM. Cells were cultured for 48h at 37 degrees C in 5% CO2 before addition of […] of TLR ligand Pam3CSK4 for 5 hours. The medium was then removed, replaced with […] growth media and cell were transfected with […] of LipidA and TransIT-TKO (Mirus) for 24 hour. At the end of the LipidA treatment, […] of supernatant was transferred to a 384 Greiner Bio-one non-binding low volume plate and […] of IL-1a HTRF reagent (Cisbio, 62MIL1APEH) was added and incubated at room temperature overnight. The plates were read on an EnVision plate reader (PerkinElmer). Cell viability was measured by adding 20ul Cell Titer Glo to the original plate and running a luminescence read on the EnVision. The quantified IL-1a signal for each siRNA gene-targeted well was divided by the median of the negative control wells and multiplied by 100 to achieve a negative control normalized value for each well/siRNA. This normalized value was then used to generate a robust z-score by first taking the log of each value and then by subtracting the median and dividing by the […].

Row | Sequence | z-score
1 | GGAUUAUCAUGGUUUGAUCTT against Elp4 | 0.938
2 | UGGUGAAUACCAGUCUAAUTT against Tnfrsf23 | 0.0551
3 | GCUAUUCGUUUCUUAUAACTT against Slc19a3 | 0.83
4 | GCUUGUGAGUGGAACUUUCTT against Mcm6 | 0.62
5 | GGACACUUACGUCAUCGAGTT against Rtca | -0.814
6 | CGCACAAGUGCUUGAGUUATT against Ccdc151 | 1.03
7 | GGAACCAAAAGCCUGGCGATT against Pkd1l3 | -1.68
8 | GCAGGUUAGAGUCACUUGUTT against Trim67 | 0.143
9 | GGAGAUAUCCAUCAAUAGUTT against Nbr1 | 0.874
10 | GCCCUAUUCCCAACUAUUCTT against Nefl | -0.481
11 | GGUUCAUCAAACUUGCUUGTT against Olfr1312 | 0.569
12 | CGACAGAGUGAAAAUUAAGTT against Setd3 | -0.937
13 | GGAACUGGAUCAAGAAUUUTT against Hhat | 0.0393
14 | ACAUGACAAACAACACUAUTT against Olfr960 | -0.891
15 | GGAGGGAUCUAAGGAACAGTT against Fgf8 | 0.263
16 | GGAUAGACACUAGGAUCCUTT against Pdcd1lg2 | 0.721
17 | CCUUCUAGUACAAAAGUUGTT against Jmjd1c | 1.32
18 | GGAUGAAGGAACUAAAUAUTT against Cog3 | -2.15 (active)
19 | GCCACGAGUUCUUUGAAGCTT against Ubxn6 | -0.15
20 | GCUUCAUCCUAGCGGUUUGTT against Dad1 | -0.899
21 | CGCAAAAACUGGUGUAACCTT against Arhgef1 | -0.958
22 | GCUAGAUAAACUCUCUCAATT against Cxcr5 | 0.73
23 | GGACUCAAGAGAAAUUCAATT against Nod2 | 2.19 (active)
24 | GGCCAAGUGAUAGAGUUCATT against Crygd | 1.22
25 | GGCACUCAGCAAGAUUGUATT against Nr2c2ap | -0.28
26 | GGAGUACGUGAUUGCUCUGTT against Rcvrn | -2.45 (active)
27 | GGUGACUUUUUGGUACAGATT against Mthfr | 0.558
28 | GGUAGUCAAGUCGAAAGUATT against Ccdc18 | -2.19 (active)
29 | GGGAUAAAUAUGAAGAAAGTT against Tacc2 | -1.46
30 | GCACCAAACCAAUAUUAGUTT against Epb41l3 | 1.13
